Results reported in the OligoGym collection.

target: IFI44L; assay: pooled miR-30 sensor sort-seq; sequence = guide strand; details: shRNA

First: TTCTTTGTGAACTTGCTTCACT
Second: TTTATGGACATTCATGACCCGG
The sensor-assay potency score (higher = more potent) of the first is higher: 0.156 for the first, -1.2 for the second.

Going from TTATGGACATTCATGACCCGGC to TAATACTTCTTTGTGAACTTGC, the sensor-assay potency score (higher = more potent) rises from -0.0543 to 0.781.

First: TACTTCTTTGTGAACTTGCTTC
Second: TTGAAGTGAAAACCATAGGGAA
The sensor-assay potency score (higher = more potent) of the first is higher: 0.0933 for the first, -0.486 for the second.

Going from TTTCGATAAACGACACACCAGT to TTGTCTTGAAGAACCTCACTGC, the sensor-assay potency score (higher = more potent) rises from -0.943 to 0.709.

Compared with TTTGTGAACTTGCTTCACTTTT, TAGCATTTTATGGACATTCATG is lower in sensor-assay potency score (higher = more potent): -0.819 for the first, -1.18 for the second.

Work on TATGTCGTCTAGGTTATCCTTA yielded a sensor-assay potency score (higher = more potent) of 0.221.

target: IFLTD1; assay: as above; details: shRNA

First: TTGCTTTTCTAGTAGCTGGTTG
Second: TAAGTTTCTTTGAATCACCAAA
The sensor-assay potency score (higher = more potent) of the first is higher: -0.208 for the first, -0.981 for the second.

Going from TCTTCTTTTTCTTAGACCCTGA to TAGACAGATAGTAACCAAGAGG, the sensor-assay potency score (higher = more potent) falls from -0.319 to -1.22.

Compared with TTGAGATATCTTTCTTAGGTTG, TATAGTTACTCTACTAATCTGA is higher in sensor-assay potency score (higher = more potent): -0.851 for the first, 0.529 for the second.

First: TTGAATAATACTAACCATCTGC
Second: TTTTCCACTCTGGAACAGCTAC
The sensor-assay potency score (higher = more potent) of the first is higher: 0.269 for the first, -0.846 for the second.

Compared with TTGCTCTAAACTTGTCTTGTTC, TTGTCCATTCACATTTTGCTGG is higher in sensor-assay potency score (higher = more potent): -0.614 for the first, -0.587 for the second.

Going from TAATTTGAGATATCTTTCTTAG to TTGTTATACAATCAGGACTTGC, the sensor-assay potency score (higher = more potent) falls from -0.577 to -1.51.

target: IFNA17; assay: as above; details: shRNA

First: TGTATTTCTTCTCTGTTAGATA
Second: TATCACACATGCTTCCAGGTTA
The sensor-assay potency score (higher = more potent) of the first is lower: -1.15 for the first, 0.103 for the second.

First: TTCTCTGTTAGATAAAGAGTGA
Second: TCTGAGGCAGATCACAGCCTAG
The sensor-assay potency score (higher = more potent) of the first is higher: -0.598 for the first, -1.69 for the second.

Compared with TTCCAGGTTATTCAGTTGCTGG, TCTTCTGGAACTGGTTGCCATC is lower in sensor-assay potency score (higher = more potent): -1.21 for the first, -1.69 for the second.

First: TTGCTGGTAAAGTTCAGTGGAA
Second: TCTTCCATCCCAACCTCCTGTA
The sensor-assay potency score (higher = more potent) of the first is lower: -0.731 for the first, -0.396 for the second.

Compared with TAGAGAACAGATGGATTTGTAG, TATTTTTTGCAAGTTTGTTGAA is lower in sensor-assay potency score (higher = more potent): -0.448 for the first, -0.556 for the second.

target: IFT52; assay: as above; details: shRNA

Going from TTCATGTTTCACATTTAGCTGC to TTCTTCAGTACACTTATTGGTA, the sensor-assay potency score (higher = more potent) falls from -0.162 to -0.369.

First: TTTCACATTTAGCTGCTCGTGA
Second: ATATTGATCACTGAACATGTGA
The sensor-assay potency score (higher = more potent) of the first is higher: 0.557 for the first, -0.0473 for the second.

First: TATTCTTCTAGTAAAAAGTTAA
Second: TTTGGCATCCTGTTGGTCCTTT
The sensor-assay potency score (higher = more potent) of the first is lower: -1.44 for the first, 0.0621 for the second.

For TTAATATTGGTGTCAAATCTGG, the sensor-assay potency score (higher = more potent) was -0.514.
